This note sets out measurements from PubChem BioAssay AID875 (National Center for Advancing Translational Sciences (NCATS), 2007).

In all, about 75,000 compounds went through this assay and about 35 (0.05%) were called active. This excerpt belongs to a sample that is enriched for actives. Unmarked numbers belong to inactive results. The call rests on the fitted dose curve; in most records, active means well fitted inhibition curve with a large enough effect; inconclusive means small, poorly fitted or top-dose-only effect; inactive means no such curve, though single readings can be large or run the other way.

Sequence of Breast cancer type 1 susceptibility protein (Homo sapiens) (P38398 whole entry, looked up): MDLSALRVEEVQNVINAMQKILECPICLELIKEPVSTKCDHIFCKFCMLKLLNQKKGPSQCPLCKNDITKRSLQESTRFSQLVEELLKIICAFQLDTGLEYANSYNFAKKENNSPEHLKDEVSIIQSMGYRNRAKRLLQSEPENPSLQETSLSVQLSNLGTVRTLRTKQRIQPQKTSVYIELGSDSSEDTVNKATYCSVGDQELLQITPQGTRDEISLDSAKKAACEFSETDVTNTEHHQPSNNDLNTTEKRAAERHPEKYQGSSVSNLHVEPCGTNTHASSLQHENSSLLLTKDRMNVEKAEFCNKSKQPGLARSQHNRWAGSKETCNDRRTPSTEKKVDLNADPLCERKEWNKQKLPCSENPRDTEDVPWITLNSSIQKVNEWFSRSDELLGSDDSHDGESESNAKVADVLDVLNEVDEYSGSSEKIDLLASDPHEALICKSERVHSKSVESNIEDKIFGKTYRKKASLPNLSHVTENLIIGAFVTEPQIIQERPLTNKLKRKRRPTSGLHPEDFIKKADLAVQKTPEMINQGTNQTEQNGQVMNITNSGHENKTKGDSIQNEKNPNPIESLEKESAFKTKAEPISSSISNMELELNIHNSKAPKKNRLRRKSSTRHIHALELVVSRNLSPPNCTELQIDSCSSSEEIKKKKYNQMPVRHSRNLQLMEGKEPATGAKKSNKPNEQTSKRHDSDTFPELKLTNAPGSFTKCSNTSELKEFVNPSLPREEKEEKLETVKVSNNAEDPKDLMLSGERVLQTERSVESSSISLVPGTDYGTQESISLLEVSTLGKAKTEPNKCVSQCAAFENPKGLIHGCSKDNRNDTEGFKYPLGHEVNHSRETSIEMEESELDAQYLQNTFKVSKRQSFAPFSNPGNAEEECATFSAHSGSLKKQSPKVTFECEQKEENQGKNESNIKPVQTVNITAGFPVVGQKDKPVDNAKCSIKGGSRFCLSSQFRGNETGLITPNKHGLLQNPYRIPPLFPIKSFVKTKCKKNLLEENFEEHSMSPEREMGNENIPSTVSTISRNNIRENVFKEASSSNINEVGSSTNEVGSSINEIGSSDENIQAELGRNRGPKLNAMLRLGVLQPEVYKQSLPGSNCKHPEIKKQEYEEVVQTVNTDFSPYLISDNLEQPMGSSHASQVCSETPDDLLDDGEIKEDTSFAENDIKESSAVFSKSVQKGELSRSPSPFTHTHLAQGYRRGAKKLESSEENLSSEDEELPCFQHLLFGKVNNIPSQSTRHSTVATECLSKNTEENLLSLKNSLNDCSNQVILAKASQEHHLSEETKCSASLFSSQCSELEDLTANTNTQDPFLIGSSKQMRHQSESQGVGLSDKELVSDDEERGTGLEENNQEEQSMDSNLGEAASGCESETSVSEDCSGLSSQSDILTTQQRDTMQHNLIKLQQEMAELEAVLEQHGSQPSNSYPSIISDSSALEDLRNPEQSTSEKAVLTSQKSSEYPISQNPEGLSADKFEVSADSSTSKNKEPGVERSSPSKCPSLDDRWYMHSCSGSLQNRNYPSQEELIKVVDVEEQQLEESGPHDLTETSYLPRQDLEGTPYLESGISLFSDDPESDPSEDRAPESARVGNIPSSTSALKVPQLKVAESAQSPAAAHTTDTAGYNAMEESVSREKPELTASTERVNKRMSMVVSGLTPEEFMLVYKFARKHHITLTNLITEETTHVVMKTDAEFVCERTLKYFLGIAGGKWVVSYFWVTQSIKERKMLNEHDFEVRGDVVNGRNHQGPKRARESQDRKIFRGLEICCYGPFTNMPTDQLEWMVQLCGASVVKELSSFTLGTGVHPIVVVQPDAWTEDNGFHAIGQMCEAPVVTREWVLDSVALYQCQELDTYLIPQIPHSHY

This assay concerns the target Breast cancer type 1 susceptibility protein (Homo sapiens) (UniProt P38398). The experiment in a line: qHTS Assay for Inhibitors of BRCT-Phosphoprotein Interaction (Green Fluorophore). The conditions noted are these: BRCA1 BRCT-phosphopeptide binding, green fluorescence polarization; series mostly up to 76.9 µM; activity change, negative = inhibition: at the top concentration. On the procedure:
NIH Molecular Libraries Screening Centers Network [MLSCN]
NIH Chemical Genomics Center [NCGC]
PI Name: Natarajan, Amarnath; University of Texas
A complex of BRCT (C-terminal portion of BRCA1, MW ~35 kDa, His-tagged) and fluorescently labeled pBACH1 phosphorylated 10 aa peptide fragment of BACH1, a helicase implicated in DNA repair, is incubated with library members. Inhibitors of BRCT-pBACH1 binding are detected by a decrease in the fluorescence polarization (FP) of the fluorophore. In order to minimize the effect of fluorescence artifacts and to increase the overall robustness of the screen, the compound library members were incubated in separate reactions with fluorescein labeled probe-protein complexes. Protein and labeled probes were supplied by Dr. Amarnath Natarajan, Department of Pharmacology and Toxicology, University of Texas Medical Branch Galveston, TX.
Assay Buffer: 16mM Na2HPO4, 4 mM NaH2PO4, 150 mM NaCl, 1 mM EDTA, 1 mM DTT, 0.02% NaN3, and 0.01% Tween 20 at pH 7.3.
100 nM labeled decapeptide/250 nM protein in columns 1, 2, 5 - 48. Titration of unlabeled decapeptide control (from 10 mM, then 1:2 dilution in duplicate) pin-transferred to column 2, rows 1 to 16. Column 1 is neutral.
Three uL of reagents were dispensed to 1536-well Greiner black solid-bottom plates. Compounds and controls (23 nL) were transferred
via Kalypsys PinTool. The plates were incubated for 12 min at room temperature, and then read on ViewLux (Perkin-Elmer) High throughput CCD imager using FITC for the fluorescein-labeled decapeptide probe polarization filter sets. During dispense, reagent bottles were kept submerged into 4 deg C water bath and all liquid lines were covered with aluminum foil to minimize probe and protein degradation. All screening operations were performed on a Kalypsys robotic system (Kalypsys, Inc., San Diego, CA) containing one RX-130 and two RX-90 anthropomorphic robotic arms. The timing and order of assay plates passing through the screening system were adjusted such that each compound library plate was assayed against the fluorescein- and rhodamine-labeled assay systems at immediately adjacent time points.
As to `COC(=O)Nc1ccc(S(=O)(=O)N(C)CC(F)(F)C(F)F)cc1`, the “activity change, negative = inhibition” value is 2.58%.
`Cc1ccc(-c2noc(-c3ccccc3C(=O)NCC3CCCO3)n2)cc1` (stereo not given): the “activity change, negative = inhibition” value was 0.548%.
Next, `CCOC(=O)N1CCN(C(=O)C2CC(c3ccc(F)cc3)=NO2)CC1` (stereo not given): -2.29%; `O=c1[nH]nc(CSCc2ccccc2Cl)[nH]1`: -1.6%.
Next, `Cc1csc(-c2nc3ccccc3n2C)n1`: -11.7%; `CC(C)C[C@H](NC(=O)NCCc1ccc(Cl)cc1)C(=O)O`: 0.662%.
For `COC1C[C@@H](O[C@@H]2C(C)C(=O)OC(C)C(C)C(O)C(C)C(=O)[C@@]3(CO3)CC(C)C(OC3OC(C)CC(N(C)C)C3O)C2C)OC(C)[C@@H]1O` (stereo not given in full), the “activity change, negative = inhibition” value was -1.55% [at 3.08 µM].
Next, `O=c1c(O)c(-c2ccc(O)cc2)oc2ccccc12`: -3.22% [at 3.08 µM]; `Cc1c(C(=O)CN2CCOCC2)[nH]c2ccccc12`: -2.09%.
Next, `CCSc1ncnc2c(C#N)c3n(c12)CCCCC3`: 4.45%; `Cc1ccc(OS(=O)Nc2cccc3nccnc23)cc1` (stereo not given): -0.816%.
Consider `OCCCN1c2ccccc2Nc2nnc(-c3ccccc3)cc21`, for which the “activity change, negative = inhibition” value is 0.333%.
`CCNc1nc(NCC)nc(N(C)n2cnnc2)n1`: the “activity change, negative = inhibition” value is -1.9%.
Next, `CC(=O)c1sc2nc(SCC(=O)N3CCCCC3)[nH]c(=O)c2c1C`: -1.57%; `Cc1c2cnn(-c3ccccc3)c(=O)c2c(C)n1CCCC(=O)N1CCN(C)CC1`: -0.857%.
In the case of `CCc1c(C)nc(N)n2c(SCC(=O)N3CCN(c4ccccc4)CC3)nnc12` it was -1.12%.
As for `CC(=O)O[C@]1(C(C)=O)CC[C@@H]2[C@@H]3C=C(C)C4=CC(=O)CC[C@@]4(C)[C@H]3CC[C@]21C`, the activity change, negative = inhibition is 0.539% [at 34.4 µM].
As for `Cc1ccc(C)c(NC(=O)C2CC(=O)N(C(C)C)C2)c1` (stereo not given), the “activity change, negative = inhibition” value was -0.457%.
On to `CN(C)CCNC(=O)C(C(=O)c1ccccc1)n1ccccc1=O` (stereo not given), for which the “activity change, negative = inhibition” value is -2.08%.
On to `Cn1nc(-c2ccc(N3CCOCC3)c(NC(=O)c3ccccc3)c2)c2ccccc2c1=O`, for which the “activity change, negative = inhibition” value was 3.23%.
With `CCN(CC)C(=O)CSc1nnc(-c2cnccn2)n1-c1ccc(C)cc1`, the “activity change, negative = inhibition” value is -1.51%.
As to `Cc1nnc(NC2=NCCCCC2)o1`, the “activity change, negative = inhibition” value was -1.75%.
In the case of `CO[C@H]1COC(=O)[C@@H](C)NC(=O)C/C=C\[C@@H](C)[C@H](OC)COC(=O)C/C=C\[C@@H]1C` it was -2.28% [at 15.4 µM]; in that of `O=C(NCCCN1CCOCC1)c1cc(-c2ccc(Cl)cc2)on1`, -2.41%.
In the case of `COc1ccc(NC(=O)CSc2nnc(-c3cccs3)n2Cc2ccco2)cc1OC`, the “activity change, negative = inhibition” value is -1.04%.
Consider `COCc1[nH]nc2c1C(C1C=CCCC1)C(C#N)=C(N)O2` (stereo not given), for which the “activity change, negative = inhibition” value was -1.17%.
In the case of `CSCCC1NC2(C(=O)Nc3ccc(Cl)cc32)[C@@H]2C(=O)N(C3CCCC3)C(=O)[C@H]12` (stereo not given in full) it was -0.643%.
Next, `Cc1c(S(=O)(=O)O)ccc(N=Nc2c(O)c(C(=O)O)cc3ccccc23)c1Cl`: -3.5% [at 15.4 µM].
In the case of `Cc1cc(NC(=O)COC(=O)c2ccc(F)c(S(=O)(=O)N3CCOCC3)c2)no1` it was -1.52%; in that of `O=C(COc1ccc(S(=O)(=O)NCCc2ccccc2)cc1)N1CCCC1`, -2.13%.
Consider `COC(=O)[C@@H]1C[C@@]2(O)[C@H](O)[C@H](O)[C@H](O)C[C@H]2N1Cc1ccc(C)s1`, for which the “activity change, negative = inhibition” value was -1.79%.
Regarding `N#Cc1c(NC(=O)CSc2nc3ccccc3c(=O)n2Cc2ccco2)sc2c1CCCC2`, the “activity change, negative = inhibition” value was 0.27%.
In the case of `CC1(C)OC2CC(=O)OC[C@@]23C1CC(=O)[C@]1(C)C3CC[C@@]2(C)C(c3ccoc3)OC(=O)C3O[C@@]321` (stereo not given in full), the “activity change, negative = inhibition” value is -3.56%.
Turning to `Cc1ccc(C(c2nnnn2CS(=O)(=O)c2ccc(C)cc2)N2CCC(C(N)=O)CC2)cc1` (stereo not given), the “activity change, negative = inhibition” value is -1.57%.
Next, `N#CCC(=O)NC(=O)NCC1CC1`: -1.78%; `COc1ccc(-c2nnco2)cc1OC`: -1.75%; `CCOc1ccc2[nH]c(=O)c(CN(Cc3nnnn3CCc3ccccc3)CC3CCCO3)cc2c1` (stereo not given): 2.17%.
As for `CCCN1[C@H](C(=O)OC)C[C@@]2(O)[C@@H](O)[C@@H](O)[C@@H](O)C[C@@H]12`, the “activity change, negative = inhibition” value is -0.469%.
As for `Cc1occc1C(=O)Nc1cccc(Cn2cccn2)c1`, the “activity change, negative = inhibition” value was 0.791%.
Regarding `O=S(=O)(NCc1cccnc1)c1ccc(Br)s1`, the “activity change, negative = inhibition” value is -1.17%.
Next, `CC(C)n1c(C(O)c2ccccc2)nc2ccccc21` (stereo not given): -0.718%; `CCCCCCCCCc1ccc(OCCOCCOCCOCCOCCOCCOCCOCCOCCO)cc1`: -3.36%.
In the case of `Cc1cc(C)c(C#N)c(SCS(=O)c2ccc(C(C)(C)C)cc2)n1` (stereo not given) it was 1.49%; in that of `CCCOC(=O)Cc1c(O)c2ccccc2[nH]c1=O`, -0.683%; in that of `CC(C(=O)Nc1ccccc1-c1ccccc1)N1CCOCC1` (stereo not given), 1.04%.
Consider `CCN(CC)S(=O)(=O)c1ccc2nc(CSc3nnnn3-c3ccc(O)cc3)[nH]c2c1`, for which the “activity change, negative = inhibition” value is 0.906%.
In the case of `CC(=O)OCC(=O)[C@@]1(O)CCC2C3CCC4=CC(=O)CC[C@@]4(C)[C@]3(F)C(O)C[C@]21C` (stereo not given in full) it was -2.43% [at 3.08 µM]; in that of `Cc1ccc(S(=O)(=O)C(C#N)c2nc3ccccc3nc2N2CCCC2)cc1C` (stereo not given), 8.83%; in that of `CN(C)/C=N/c1cc(=O)n(C)c(=O)n1CC1CC1`, 0.349%.
In the case of `Cc1cc(NCc2ccco2)n2c(nc3ccccc32)c1C#N` it was -0.0952%.
